Experimental data from PubChem BioAssay AID618 (Sanford-Burnham Center for Chemical Genomics, 2007).
Hit rate of the full screen: of about 87,000 compounds, about 540 (0.62%) were called active. Where a call stands in place of a potency, no number is given. No rule for the calls is given here. This excerpt belongs to a sample that is enriched for actives. Potency and affinity values are given separately.

Assay: MT1-MMP gene expression reporter suppression – cell-based, luciferase reporter, luminescence (AID 618);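 also: actives suppress MT1-MMP promoter-driven transcription so potencies describe inhibitors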
Details: MT1-MMP promoter luciferase reporter cells

| Compound | outcome |
| --- | --- |
| COC(=O)[C@H](C)NC(=O)Nc1ccccc1F | inactive |
| OC(CN1C2=NCCN2c2ccccc21)c1ccc(Br)cc1 (stereo unspecified) | inactive |
| O=C(O)CCC(=O)c1c[nH]c2ccccc12 | inactive |
| COc1ccc(OC)c(NC(=O)c2ccc(NS(=O)(=O)c3c(C)noc3C)cc2)c1 | inactive |
| CS(=O)(=O)N(Cc1ccccc1)c1ccccc1C(=O)N1CCN(c2ccccc2)CC1 | inactive |
| CC(C)(C)c1ccc(OCC(=O)Nc2ccc(-c3nc4cccnc4o3)cc2)cc1 | inactive |
| Cc1ccccc1NS(=O)(=O)c1ccc(N2CCCC2=O)cc1 | inactive |
| COc1ccc(NC(=O)/C(Cl)=C(/Cl)S(=O)Cc2ccc(C)cc2)cn1 (stereo unspecified) | active |
| CCCN(CCC)S(=O)(=O)c1cccc(C(=O)Nc2ccc3c(c2)OCO3)c1 | inactive |
| O=C(COc1ccc(S(=O)(=O)NC2CCCCC2)cc1)NCC1CCCO1 (stereo unspecified) | inactive |
| CN=c1scc(C)n1/N=C/c1ccc2c(c1)OCO2 | active |
| Cc1cccc(CSC2=NCCN2C(=O)c2ccco2)c1 | inactive |
| Cc1oc(C)c(C(=O)Nc2ccc(CC(=O)O)cc2)c1C(=O)Nc1ccc(CC(=O)O)cc1 | inactive |
| Cn1c(=O)c2c(ncn2CC(=O)N2CCN(c3ccccc3F)CC2)n(C)c1=O | inactive |
| O=C(/C=C/Nc1ccccc1)c1ccccc1 | inactive |
| COc1ccc(NC(=O)N2CCCC2C(=O)NCc2ccc(F)cc2)cc1 (stereo unspecified) | inactive |
| CCC(OC(=O)c1cc2sccc2n1C)C(=O)NCC1CCCO1 (stereo unspecified) | inactive |
| Cc1ccc2[nH]c(=O)c(-c3noc(C(C)C)n3)cc2c1 | inactive |
| Cn1c(NC(=O)CC(C)(C)C)cc(=O)n(C)c1=O | inactive |
| CC(=O)Nc1ccc2nc(-c3ccccn3)[nH]c2c1 | inactive |
| O=S(=O)(Nc1nnc(-c2ccccc2)s1)c1ccc(Cl)cc1 | inactive |
| Cc1ccc(-c2nc(-c3ccccn3)no2)cc1Cl | active |
| c1ccc2nc(-c3nc4ccccc4[nH]3)ccc2c1 | active |
| C=CCOC(=O)c1[nH]c2c(c1C)C(=O)CC(c1ccco1)C2 (stereo unspecified) | active |
| COc1cc(C2=NOC(C(=O)NCc3cccs3)C2)cc(OC)c1OC (stereo unspecified) | inactive |
| CC(C)(C)c1ccc(S(=O)(=O)NCc2ccc(C(=O)N3CCCC3)cc2)cc1 | inactive |

| Compound | outcome |
| --- | --- |
| CC(=O)Nc1ccc(OCC(=O)c2ccc(C)cc2C)cc1 | inactive |
| CCCC(=O)c1ccc(N2CCOCC2)c(F)c1 | inactive |
| CN1/C(=C/C2CC(=O)N(c3cccc4ccccc34)C2=O)C(C)(C)c2ccccc21 (stereo unspecified) | inactive |
| CCN(CC)CCNC(=O)c1sc2nc(-c3ccccc3)cn2c1C | inactive |
| Cc1cc(NC(=O)c2ccc3c(c2)OCCO3)no1 | active |
| COCCn1nnnc1CN1CCC(C)CC1 | inactive |
| Cc1cc(C)cc(NC(=O)CCn2ccnc2C)c1 | inactive |
| O=C(NC1CC1)c1cc2c(s1)-c1ccccc1OC2 | inactive |
| CC1=CC(C)(C)Nc2ccc(OC(=O)CN3C(=O)C4CCCCC4C3=O)cc21 (stereo unspecified) | inactive |
| O=c1c2ccccc2nc2n1CCC2 | inactive |
| FC(F)C(F)(F)C(F)(F)C(F)(F)c1cc(-c2ccccc2)n[nH]1 | inactive |
| Clc1ccc2c(c1)C1OCCC1C(c1ccco1)N2 (stereo unspecified) | inactive |
| c1ccc(-c2noc(-c3ccc4ccccc4c3)n2)nc1 | active |
| CC1=CCC(C(=O)O)C(C(=O)Nc2nc3ccc(S(C)(=O)=O)cc3s2)C1 (stereo unspecified) | inactive |
| CC1CCN(C(=S)c2ccc3c(c2)OCO3)CC1 | inactive |
| CCOc1ccc(OCc2cccc(C(=O)N3CCCC3)c2)cc1 | inactive |
| O=C(N1CCOCC1)N1CCN(c2ccccn2)CC1 | inactive |
| C=CCNC(=O)c1ccc2nccnc2c1 | inactive |
| CCCS(=O)(=O)C(=C1NCCO1)S(=O)(=O)CCC | inactive |
| Cc1cccc(-n2ncc3c(NC(C)C)ncnc32)c1 | inactive |
| CCCC(=O)Nc1ccc(NC(=O)c2ccccn2)cn1 | inactive |
| CC(=O)CSc1nc2ccccc2s1 | inactive |
| CCSc1nnc(NC(=O)CSc2nc3c(c(=O)n2C)SC(C)C3)s1 (stereo unspecified) | inactive |
| O=C(CN(CC1CCCO1)C(=O)CCC(=O)Nc1nccs1)NCc1ccc2c(c1)OCO2 (stereo unspecified) | inactive |
| NC(=O)c1c(NC(=O)c2ccco2)sc2c1CCC2 | inactive |
| CCOC(=O)C1C2C=CC3(CN(CCc4ccccc4)C(=O)C13)O2 (stereo unspecified) | inactive |

| Compound | outcome |
| --- | --- |
| CC(=O)Nc1c(O)nc(SCC(=O)Nc2sc3c(c2C#N)CCCCCC3)[nH]c1=O | inactive |
| COc1ccc(-c2nnc3n2N=C(c2ccccc2)CS3)cc1OC | inactive |
| CCn1c(=O)cc(SCC(=O)Nc2ccccc2N2CCN(C)CC2)c2ccccc21 | inactive |
| CC(C)n1c(-c2ccc(N(C)C)cc2)nc2ccccc21 | inactive |
| CCOc1cc(/C=N/n2cnnc2)ccc1O | inactive |
| CS(=O)(=O)N(CC(=O)NCCSC1CCCCC1)c1ccc2c(c1)OCO2 | inactive |
| CC1=C(C)C(=O)N(c2ccc(C(=O)O)cc2)C1=O | inactive |
| CCCn1c(C)cc(-c2csc(N)n2)c1C | inactive |
| CCCC(=O)Nc1nnc(-c2cccc(OCC)c2)s1 | inactive |
| Cc1ccc(NC(=O)C2CCN(C(=O)NC3CCCCC3)CC2)cc1 | inactive |
| CCOC(=O)N1CCC(NC(=O)c2ccc3c(c2)sc2nc(-c4cccc(OC)c4)cn23)CC1 | inactive |
| CCC1=C2CC[C@H]3C(=O)N(c4ccccc4)C(=O)[C@H]3[C@H]2[C@@]2(Cc3ccccc3)C(=O)N(CC(=O)OC)C(=O)N2C1=O | inactive |
| C=CCn1c(SCc2c(C)noc2C)nc2ccccc2c1=O | active |
| CCCCOc1ccc(C(=O)Nc2cccc(C)n2)cc1 | inactive |
| Nc1ccc2oc(-c3ccccn3)nc2c1 | inactive |
| O=C(Nc1ccc(N2CCCCC2)cc1)c1cccnc1 | inactive |
| CS(=O)(=O)Nc1ccccc1C(=O)Nc1ccccc1Cl | inactive |
| O=C(c1cccs1)N(Cc1ccco1)c1nc(-c2ccc(F)cc2)cs1 | inactive |
| CN(C)/C=N/c1c(C#N)nnn1Cc1ccccc1 | inactive |
| CCc1ccc2c(c1)C(C)=CC(C)(C)N2 | inactive |
| O=C(c1cc(-c2cccs2)nc2ccccc12)N1CCN(S(=O)(=O)c2cccc(F)c2)CC1 | inactive |
| Cc1c(C(=O)OCCOC(C)C)[nH]c2c1C(=O)CC(C)(C)C2 | inactive |
| CN1CC=C2C(C#N)=C(N)C(C#N)(C#N)[C@H](c3ccoc3)[C@H]2C1 | inactive |
| COC(=O)Cc1ccc(NC(=O)c2ccc(Br)o2)cc1 | inactive |
